Experiment [1] in a line: antimalarial activity against Dd2 strain (AID 2302;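 active means growth inhibition above 50% at the single 2 µM test dose, taken to imply half-maximal potency below 2 µM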;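 further: 0% = DMSO untreated growth and 100% = chloroquine plus artemisinin killed control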). The note with it: P. falciparum Dd2 in RBCs, LDH growth readout, 72 h; at 2 µM; active compounds read high.
Experiment [2] is described as follows: human hepatoma cell viability loss – ATP luminescence, cytotoxicity control for P. falciparum antimalarial project, primary screen (AID 2303;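 active means inhibition above 50%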;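 further: 0% = DMSO wells and 100% = digitonin-killed cells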). The following applies: HepG2 viability, 24-48 h, at 10 µM, active compounds read high.
In experiment [3] the target is L-lactate dehydrogenase (Plasmodium falciparum (isolate CDC / Honduras)) (UniProt Q27743). Briefly: PfLDH activity inhibition – cell lysate, 3D7 strain, counter-screen for P. falciparum growth inhibition project (AID 2304).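 Further: 0% = vehicle and 100% = reference inhibitor.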 The following applies: P. falciparum 3D7 crude extract, LDH APAD/NBT absorbance; at 2 µM; active compounds read high.
The nature of experiment [4]: inhibition of 3D7 malaria parasite growth – strain 3D7 (AID 2306).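 Further: 0% = DMSO wells and 100% = chloroquine plus artemisinin control wells.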 The following applies: P. falciparum 3D7 erythrocytic growth, LDH absorbance, 72 h; at 2 µM; active compounds read high.
The target in experiment [5] is Calcium-dependent protein kinase 1 (Plasmodium falciparum (isolate 3D7)) (UniProt P62344). Briefly: PfCDPK1 kinase inhibitors, biochemical, TCAMS library (AID 1159585; cut-off not given, nearly all actives have IC50 up to about 0.98 µM;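 further: inhibitors leave more ATP so luminescence rises with inhibition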). The following applies: recombinant PfCDPK1, Kinase-Glo ATP depletion luminescence. In general terms: Kinase-Glo measures the ATP left after a reaction by luminescence.
Experiment [6] concerns the target Plasmodium falciparum protein kinase 6 (PK6, PF3D7_1337100) (UniProt Q8IDW1). The experiment can be described thus: PfPK6 kinase inhibitors, biochemical, TCAMS library (AID 1159586). The following applies: recombinant PfPK6, Kinase-Glo ATP depletion luminescence.
For experiment [7], the target named is Protein kinase 7 (PK7), Plasmodium falciparum 3D7 (PF3D7_0213400) (UniProt Q7YTF7). Briefly: inhibition of Plasmodium PK7 catalytic activity – biochemical, TCAMS antimalarial set, Kinase-Glo luminescence (AID 1159587). The note with it: recombinant PfPK7, Kinase-Glo ATP depletion luminescence.
Experiment [8] addresses Calcium-dependent protein kinase 4 (Plasmodium falciparum (isolate 3D7)) (UniProt Q8IBS5). The experiment can be described thus: PfCDPK4 kinase inhibitors, biochemical, TCAMS library (AID 1159588; cut-off not given, nearly all actives have IC50 up to about 0.91 µM). The note with it: recombinant PfCDPK4, Kinase-Glo ATP depletion luminescence.

The structures appear in SMILES notation. Unmarked numbers belong to inactive results. For some of these results: Potency and affinity values are given separately. Calls of active or inactive are those of the source. Unless noted, how the calls were made is not given here.

Sequence of L-lactate dehydrogenase (Plasmodium falciparum (isolate CDC / Honduras)) (Q27743 whole entry, looked up): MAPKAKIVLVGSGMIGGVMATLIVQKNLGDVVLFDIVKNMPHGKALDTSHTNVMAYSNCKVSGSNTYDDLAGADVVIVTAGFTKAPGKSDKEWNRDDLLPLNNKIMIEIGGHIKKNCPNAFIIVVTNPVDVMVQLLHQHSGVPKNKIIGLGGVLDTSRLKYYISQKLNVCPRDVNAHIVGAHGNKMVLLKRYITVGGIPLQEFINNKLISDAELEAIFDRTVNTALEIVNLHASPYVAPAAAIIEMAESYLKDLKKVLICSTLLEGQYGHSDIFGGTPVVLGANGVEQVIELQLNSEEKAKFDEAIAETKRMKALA
Sequence of Calcium-dependent protein kinase 1 (Plasmodium falciparum (isolate 3D7)) (P62344 whole entry, looked up): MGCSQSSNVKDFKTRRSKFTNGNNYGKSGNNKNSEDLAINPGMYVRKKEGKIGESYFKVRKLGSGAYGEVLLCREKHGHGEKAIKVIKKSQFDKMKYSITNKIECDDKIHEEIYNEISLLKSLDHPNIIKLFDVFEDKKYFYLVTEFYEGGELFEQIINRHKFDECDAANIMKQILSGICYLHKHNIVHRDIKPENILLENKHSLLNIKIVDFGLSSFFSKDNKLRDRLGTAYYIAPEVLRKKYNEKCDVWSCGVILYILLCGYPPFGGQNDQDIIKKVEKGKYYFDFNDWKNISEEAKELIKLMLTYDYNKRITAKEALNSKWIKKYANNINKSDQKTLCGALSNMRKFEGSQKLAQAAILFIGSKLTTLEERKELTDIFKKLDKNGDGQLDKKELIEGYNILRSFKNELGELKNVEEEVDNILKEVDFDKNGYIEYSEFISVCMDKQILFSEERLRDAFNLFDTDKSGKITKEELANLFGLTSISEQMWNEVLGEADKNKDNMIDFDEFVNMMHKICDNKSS
Sequence of Protein kinase 7 (PK7), Plasmodium falciparum 3D7 (PF3D7_0213400) (Q7YTF7 1-343): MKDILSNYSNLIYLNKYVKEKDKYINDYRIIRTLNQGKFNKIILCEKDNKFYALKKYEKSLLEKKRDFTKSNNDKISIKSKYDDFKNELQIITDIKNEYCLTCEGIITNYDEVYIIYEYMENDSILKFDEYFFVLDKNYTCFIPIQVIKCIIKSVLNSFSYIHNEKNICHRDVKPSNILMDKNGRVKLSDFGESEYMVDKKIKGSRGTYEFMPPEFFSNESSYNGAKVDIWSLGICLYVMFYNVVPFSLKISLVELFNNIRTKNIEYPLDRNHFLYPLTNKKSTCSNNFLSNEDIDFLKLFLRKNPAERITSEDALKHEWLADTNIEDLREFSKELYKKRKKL
Sequence of Plasmodium falciparum protein kinase 6 (PK6, PF3D7_1337100) (Q8IDW1 1-305): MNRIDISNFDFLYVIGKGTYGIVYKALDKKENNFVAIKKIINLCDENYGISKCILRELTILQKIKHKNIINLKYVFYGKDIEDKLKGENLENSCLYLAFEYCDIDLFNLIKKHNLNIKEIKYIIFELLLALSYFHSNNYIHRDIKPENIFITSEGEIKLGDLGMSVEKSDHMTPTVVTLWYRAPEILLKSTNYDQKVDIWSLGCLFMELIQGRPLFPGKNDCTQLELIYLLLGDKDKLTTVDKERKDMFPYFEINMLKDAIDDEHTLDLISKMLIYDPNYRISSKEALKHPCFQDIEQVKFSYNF
Sequence of Calcium-dependent protein kinase 4 (Plasmodium falciparum (isolate 3D7)) (Q8IBS5 whole entry, looked up): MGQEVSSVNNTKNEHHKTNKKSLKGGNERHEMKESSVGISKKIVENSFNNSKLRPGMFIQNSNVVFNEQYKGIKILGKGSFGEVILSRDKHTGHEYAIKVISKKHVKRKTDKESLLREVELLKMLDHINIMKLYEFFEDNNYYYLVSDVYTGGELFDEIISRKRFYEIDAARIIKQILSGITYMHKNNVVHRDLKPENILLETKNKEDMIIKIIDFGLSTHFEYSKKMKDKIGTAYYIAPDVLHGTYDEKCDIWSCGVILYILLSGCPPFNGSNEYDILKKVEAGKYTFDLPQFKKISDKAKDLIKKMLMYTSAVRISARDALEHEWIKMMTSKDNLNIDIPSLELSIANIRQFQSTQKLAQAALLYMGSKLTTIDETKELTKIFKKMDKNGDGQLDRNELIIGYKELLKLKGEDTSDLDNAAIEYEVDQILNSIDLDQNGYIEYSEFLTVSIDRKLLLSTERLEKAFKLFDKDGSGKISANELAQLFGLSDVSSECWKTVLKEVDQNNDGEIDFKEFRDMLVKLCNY

In general, inhibition refers to the change of the read-out against control, counted positive when it falls. Take `O=C(NCCc1ccccc1)N(Cc1ccccc1-c1cccc(CNCCc2ccccc2)c1)C1CCN(Cc2ccccc2)CC1`: the growth inhibition in experiment [1] is 88% (active); in experiment [4] it was 100% (active). The inhibition in experiment [2] was 100% (active); in experiment [3], 4%. The outcome in experiment [5], in experiment [6], in experiment [7] and in experiment [8] was inactive.
Consider `CN(C)c1ccc(-c2cscc2C(=O)NC2CCCN(Cc3cccnc3)C2)cc1` (stereo not given), for which the growth inhibition in experiment [1] was 70% (active); in experiment [4], 89% (active). Further, the inhibition was 5% in experiment [2] and 0% in experiment [3]. Moreover, the result in experiment [5], in experiment [6], in experiment [7] and in experiment [8] was inactive.
On to `N#Cc1cccc(-c2ccc(C(=O)Nc3ccc4c(c3)CCN(C3CCC3)CC4)cn2)c1`, for which the figures for the growth inhibition in experiment [1] and in experiment [4] were 5% and 96% (active), respectively. The inhibition in experiment [2] was 26%; in experiment [3], -2%. Also, the result in experiment [5], in experiment [6], in experiment [7] and in experiment [8] was inactive.
In the case of `O=c1nc(C=Cc2ccc(Br)cc2)oc2ccccc12`, the values for the growth inhibition in experiment [1] and in experiment [4] were 66% (active) and 97% (active), respectively. For the same molecule, the inhibition is -8% in experiment [2] and -1% in experiment [3]. Besides, the outcome in experiment [5], in experiment [6], in experiment [7] and in experiment [8] was inactive.
On to `O=C(Nc1ccc2c(c1)CCC2)c1cnc(N2CCN(c3ccncc3)CC2)c(Cl)c1`, for which the figures for the growth inhibition in experiment [1] and in experiment [4] were 48% and 100% (active), respectively. The inhibition was 33% in experiment [2] and 2% in experiment [3]. The result in experiment [5], in experiment [6], in experiment [7] and in experiment [8] was inactive.
Turning to `O=C(Nc1ccc(F)cc1F)NC1CCN(CCCCCNC(=O)[C@@H]2C[C@H]2c2ccc(Cl)c(Cl)c2)CC1`, the growth inhibition was 32% in experiment [1] and 100% (active) in experiment [4]. Further, the values for the inhibition in experiment [2] and in experiment [3] were 41% and 1%, respectively. The outcome in experiment [5], in experiment [6], in experiment [7] and in experiment [8] was inactive.
`CCNc1cc(C(=O)N[C@@H](Cc2ccccc2)[C@H](O)CNC2CCSCC2)cc(N2CCCC2=O)c1`: the growth inhibition is 98% (active) in experiment [1] and 99% (active) in experiment [4]. Also, the inhibition in experiment [2] was 0%; in experiment [3] it was -1%. Besides, the result in experiment [5], in experiment [6], in experiment [7] and in experiment [8] was inactive.
As for `O=C(O[C@@H]1CN[C@H](C#Cc2cc3ncnc(Nc4ccc5c(cnn5Cc5cccc(F)c5)c4)c3s2)C1)N1CCCC1`, the growth inhibition is 56% (active) in experiment [1] and 86% (active) in experiment [4]. Also, the figures for the inhibition in experiment [2] and in experiment [3] were 9% and -3%, respectively. For the same molecule, the result in experiment [5], in experiment [6], in experiment [7] and in experiment [8] was inactive.
In the case of `Oc1ccc(CCNc2nc(NCCCOc3ccccc3-c3cccnc3)nc(N3CCNCC3)n2)cc1`, the values for the growth inhibition in experiment [1] and in experiment [4] were 1% and 92% (active), respectively. In addition, the inhibition was 10% in experiment [2] and 0% in experiment [3]. Further, the outcome in experiment [5], in experiment [6], in experiment [7] and in experiment [8] was inactive.
As for `O=C(Nc1cccc(-c2ccc(-c3nc4ccc(C(F)(F)F)cc4[nH]3)cc2)c1)Nc1ccc(F)c(F)c1F`, the growth inhibition is 99% (active) in experiment [1] and 102% (active) in experiment [4]. The inhibition was 45% in experiment [2] and -2% in experiment [3]. Also, the result in experiment [5], in experiment [6], in experiment [7] and in experiment [8] was inactive.
Take `CC1(C)N=C(N)N=C(N)N1OCCCOc1ccccc1Cl`: the values for the growth inhibition in experiment [1] and in experiment [4] were 94% (active) and 96% (active), respectively. Also, the inhibition in experiment [2] was 64% (active); in experiment [3] it was 1%. Further, the outcome in experiment [5], in experiment [6], in experiment [7] and in experiment [8] was inactive.
For `CCCCCCCN1CC[C@H](NC(=O)Nc2ccnc3ccc(OC)cc23)[C@H](C(=O)OCC)C1`, the figures for the growth inhibition in experiment [1] and in experiment [4] were 73% (active) and 101% (active), respectively. The inhibition in experiment [2] is 11%; in experiment [3], 7%. For the same molecule, the outcome in experiment [5], in experiment [6], in experiment [7] and in experiment [8] was inactive.
Turning to `CS(=O)(=O)N1CC2(CCN(CCC(NC(=O)/C=C/c3ccccc3)c3ccc(Cl)c(Cl)c3)CC2)c2ccccc21` (stereo not given), the growth inhibition in experiment [1] is 55% (active); in experiment [4], 97% (active). The inhibition in experiment [2] was 18%; in experiment [3], 2%. For the same molecule, the result in experiment [5], in experiment [6], in experiment [7] and in experiment [8] was inactive.
For the molecule `CCOc1c(Br)cc(Br)cc1CNCCCCNc1nc2ccccc2[nH]1`, the figures for the growth inhibition in experiment [1] and in experiment [4] were 37% and 101% (active), respectively. The inhibition in experiment [2] was 25%; in experiment [3], -4%. Besides, the result in experiment [5], in experiment [6], in experiment [7] and in experiment [8] was inactive.
For the molecule `OC(Cn1ccnc1)(c1ccc(Cl)cc1Cl)C1CCCCC1` (stereo not given), the growth inhibition in experiment [1] was 58% (active); in experiment [4] it was 98% (active). Moreover, the inhibition in experiment [2] and in experiment [3] was 7% each time. Besides, the outcome in experiment [5], in experiment [6], in experiment [7] and in experiment [8] was inactive.
In the case of `COc1ccc(CCNCCCCCCNCCc2ccc(Cl)cc2)c(Cl)c1OC`, the values for the growth inhibition in experiment [1] and in experiment [4] were 4% and 101% (active), respectively. Besides, the inhibition in experiment [2] was 88% (active); in experiment [3], 5%. Further, the outcome in experiment [5], in experiment [6], in experiment [7] and in experiment [8] was inactive.
In the case of `Cc1ccccc1C1CCN(c2ccc(C(=O)Nc3ccccc3)cn2)CC1`, the growth inhibition in experiment [1] is 94% (active); in experiment [4] it was 95% (active). Moreover, the inhibition in experiment [2] is 53% (active); in experiment [3], -2%. Besides, the outcome in experiment [5], in experiment [6], in experiment [7] and in experiment [8] was inactive.
For `O=[N+]([O-])c1cccc(NC(=S)N2CCCN(Cc3ccc(C(F)(F)F)cc3)CC2)c1`, the growth inhibition in experiment [1] is 49%; in experiment [4], 90% (active). The inhibition in experiment [2] is 11%; in experiment [3], 0%. Further, the result in experiment [5], in experiment [6], in experiment [7] and in experiment [8] was inactive.
For the molecule `CC(C)(C)c1ccc(CN2CCC(NC(=O)c3ccc(-c4ccccc4F)s3)CC2)cc1`, the growth inhibition in experiment [1] was 37%; in experiment [4], 85% (active). In addition, the values for the inhibition in experiment [2] and in experiment [3] were 36% and 0%, respectively. Also, the result in experiment [5], in experiment [6], in experiment [7] and in experiment [8] was inactive.
As to `COc1ccccc1Nc1nc(C)cc(NCc2ccc(-n3ccnc3)cc2)n1`, the growth inhibition in experiment [1] is 10%; in experiment [4] it was 90% (active). For the same molecule, the inhibition in experiment [2] is 5%; in experiment [3], -2%. In addition, the outcome in experiment [5], in experiment [6], in experiment [7] and in experiment [8] was inactive.

The values above are taken from PubChem BioAssay.
